PubChem BioAssay AID624139 (Broad Institute, 2012)
The whole screen tested about 17,000 compounds, of which about 220 (1.3%) were called active.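 How the source made its calls: active means spot fluorescence over background significantly raised, with a chance value under 7% in all four replicate spots of the compound; inactive means the rest.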 Only a selection was taken, and actives are over-represented in it overall.

molecular target: Nuclear factor NF-kappa-B p105 subunit (Homo sapiens) (UniProt P19838); assay: binders of NF-kB p50 subunit, primary screen, biochemical, small molecule microarray, anti-His fluorescence (AID 624139); conditions: anti-His fluorescence binding;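 further: probe protein is his-tagged human p50 processed subunit at 1 µg/ml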
Sequence (P19838 1-433 limits assumed): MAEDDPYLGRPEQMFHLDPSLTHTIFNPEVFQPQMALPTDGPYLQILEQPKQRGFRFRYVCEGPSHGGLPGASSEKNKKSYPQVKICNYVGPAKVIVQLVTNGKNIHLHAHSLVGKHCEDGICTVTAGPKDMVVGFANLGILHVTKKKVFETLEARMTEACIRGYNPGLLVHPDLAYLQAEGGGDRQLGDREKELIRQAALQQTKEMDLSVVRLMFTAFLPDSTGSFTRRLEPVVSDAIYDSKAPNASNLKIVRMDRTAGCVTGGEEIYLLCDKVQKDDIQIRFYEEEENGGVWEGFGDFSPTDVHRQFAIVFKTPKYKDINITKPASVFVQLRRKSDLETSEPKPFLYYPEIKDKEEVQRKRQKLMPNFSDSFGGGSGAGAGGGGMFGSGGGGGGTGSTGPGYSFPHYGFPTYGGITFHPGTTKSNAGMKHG

outcome, inactive:
O=C(Nc1cccc(OCC(=O)N2CCOCC2)c1)C1CCCCC1
COc1ccc(CN(C)C[C@H]2Oc3ccc(NC(=O)Cc4ccccc4)cc3CC(=O)N([C@@H](C)CO)C[C@@H]2C)cc1
O=C(CS(=O)(=O)c1ccccc1)Nc1ccc2c(c1)OCCO2
CC1(C)CC[C@@]2(C(=O)O)C(C1)C1=CCC3[C@@]4(C)CC[C@H](O)C(C)(C)C4CC[C@@]3(C)[C@]1(C)C[C@H]2O (stereo partly drawn)
Cc1ccc(S(=O)(=O)Nc2ccc3c(c2)C(=O)N([C@@H](C)CO)C[C@H](C)[C@@H](CN(C)S(=O)(=O)c2ccc(C)cc2)O3)cc1
CC(C)NC(=O)Nc1ccc2c(c1)C(=O)N([C@@H](C)CO)C[C@H](C)[C@@H](CN(C)Cc1ccc(C(=O)O)cc1)OCCCC[C@H](C)O2
COc1ccc(NC(=O)Nc2cccc3c2O[C@H](CN(C)S(=O)(=O)c2cccs2)[C@H](C)CN([C@@H](C)CO)C3=O)cc1
C[C@@H]1CCCCO[C@H](CN(C)C)[C@H](C)CN([C@@H](C)CO)C(=O)c2cc(NC(=O)Cc3ccccc3)ccc2O1
C[C@@H]1CN([C@@H](C)CO)C(=O)Cc2cc(NC(=O)Cc3ccccc3)ccc2O[C@H]1CN(C)Cc1ccc(C(=O)O)cc1
CC(C)(C)[C@H]1C=C(C(=O)NCc2ccccc2)O[C@@H](OCc2ccc(CO)cc2)C1
COC(=O)c1c(NC(=S)Nc2ccc(S(=O)(=O)NC34CC5CC(CC(C5)C3)C4)cc2)sc2c1CCC2
CC(=O)OC[C@H]1O[C@@H](Oc2c(-c3ccc(O)c(O)c3)oc3cc(O)cc(O)c3c2=O)[C@H](O)[C@@H](O)[C@@H]1O
C[C@@H]1CCCCO[C@@H](CN(C)Cc2ccc(Cl)c(Cl)c2)[C@@H](C)CN([C@@H](C)CO)C(=O)c2cc(NS(C)(=O)=O)ccc2O1
C[C@H](CO)N1C[C@H](C)[C@@H](CN(C)C)Oc2ccc(N(C)C)cc2C1=O
CC(C)NC(=O)Nc1ccc2c(c1)C(=O)N([C@@H](C)CO)C[C@H](C)[C@@H](CN(C)C)O2
O=C1O[C@H](c2ccccc2)[C@H](c2ccccc2)N2[C@H]1[C@@H](C(=O)N1CCN(c3ncccn3)CC1)[C@]1(C(=O)Nc3ccccc31)[C@H]2c1ccc(OCCO)cc1
S=C(NCc1ccco1)N1CCN(c2ncccn2)CC1
O=C1CC(C(=O)Nc2cccc(C(=O)O)c2)C(c2ccccc2)O1 (stereo not drawn)
C[C@@H]1CN([C@H](C)CO)C(=O)Cc2cc(NS(=O)(=O)c3ccc(Cl)cc3)ccc2O[C@@H]1CN(C)S(=O)(=O)c1ccc(Cl)cc1
C=CCn1c(=O)c(C(=O)NCc2ccccn2)c(O)c2ccccc21
C[C@H]1CN([C@@H](C)CO)C(=O)CCCn2cc(nn2)CO[C@@H]1CN(C)S(=O)(=O)c1ccc(-n2cccn2)cc1
C[C@H](CO)N1C[C@H](C)[C@@H](CN(C)C)OCCCC[C@H](C)Oc2ccc(NC(=O)C3CCCCC3)cc2C1=O
Cc1ccc(S(=O)(=O)N2CCCC2C(=O)NCCO)cc1 (stereo not drawn)
COc1cccc(/C=C(\C#N)C(=O)Nc2c(C)n(C)n(-c3ccccc3)c2=O)c1
COC(=O)c1c(NC(=O)c2cc(-c3ccccn3)nc3c(C)cc(C)cc23)sc(C)c1C
C=C1CCCC(C)(C(=O)OC)C1CC/C(C)=C/CCC1=CC(=O)OC1 (stereo not drawn)
Cc1noc(C)c1NC(=O)Nc1ccc2c(c1)CC(=O)N([C@@H](C)CO)C[C@H](C)[C@@H](CN(C)C(=O)Nc1ccc3c(c1)OCO3)O2
O=C1C(=O)N(CCn2c3ccccc3c3nc4ccccc4nc32)c2ccccc21
C/C(=C/CC[C@@H](CO)[C@H]1CC[C@@]2(C)[C@@H]3CC[C@H]4C(C)(C)[C@@H](O[C@@H]5O[C@H](CO)[C@@H](O)[C@H](O)[C@H]5O)C[C@H](O)[C@@]45C[C@@]35CC[C@]12C)CO
C[C@@H]1CN([C@@H](C)CO)C(=O)Cc2cc(NC(=O)CCC(F)(F)F)ccc2O[C@@H]1CN(C)C(=O)Nc1cccc2ccccc12
C[C@@H]1CN([C@@H](C)CO)C(=O)c2cc(NS(=O)(=O)c3cn(C)cn3)ccc2O[C@@H]1CN(C)C(=O)NC1CCCCC1
COc1cccc(OC)c1C(=O)NC(=S)NCc1ccco1
Cc1noc(C)c1S(=O)(=O)Nc1ccc2c(c1)CC(=O)N([C@@H](C)CO)C[C@@H](C)[C@@H](CN(C)C(=O)Nc1ccc(C(F)(F)F)cc1)O2
C[C@@H]1CCCCO[C@@H](CN(C)Cc2ccncc2)[C@H](C)CN([C@H](C)CO)C(=O)c2cc(N(C)C)ccc2O1
O=C(CNS(=O)(=O)c1cccc(C(F)(F)F)c1)Nc1ccccc1F
CC1OC(Oc2cc(O)c3c(=O)c(OC4OCC(O)C(O)C4O)c(-c4ccc(O)cc4)oc3c2)C(O)C(O)C1O (stereo not drawn)
C[C@H](CO)N1C[C@H](C)[C@H](CN(C)S(=O)(=O)c2cn(C)cn2)OCCCC[C@H](C)Oc2ccc(N(C)C)cc2C1=O
O=c1[nH]c(CSCCO)nc2c1C1(CCCCC1)Cc1ccccc1-2
